Assay outcomes deposited in PubChem by The Scripps Research Institute Molecular Screening Center.
TLR4-MyD88 BLA: inhibitors of TLR4-MyD88 association in cells, primary screen, cell-based, HeLa CL3-4, BLA complementation, FRET ratio; Toll-like receptor 4 (Homo sapiens) + Myeloid differentiation primary response protein …; HeLa CL3-4 TLR4/MyD88 BLA complementation; inhibition, % at 8.4 µM; 0.18% of 200,000 active; in the data active means inhibition above about 25%;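 further: 0% = vehicle and 100% = reference inhibitor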
TLR9-MyD88 block: inhibitors of TLR9-MyD88 association in cells, primary screen, cell-based, CHO, BLA complementation, fluorescence. Toll-like receptor 9 (Homo sapiens) + Myeloid differentiation primary response protein …. CCF4 FRET ratio. inhibition, % at 4.98 µM. 0.21% of 340,000 active;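 active means inhibition above the mean over all tested compounds plus 3 SD, cut at about 21% in these data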;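 further: 0% = DMSO only wells and 100% = clavulanate BLA inhibitor control wells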
IDE inh: human IDE inhibitors in live cells, primary screen, fluorescence polarization, HEK cells, FAbetaB substrate; Insulin-degrading enzyme (Homo sapiens), P14735; FAbetaB cleavage; inhibition, % at 5.59 µM; 0.41% of 320,000 active;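 active means percent inhibition above the average of all tested compounds plus 3 SD, set per screening campaign, cut at about 16% in these data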;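 further: IDE supplied by intact live HEK cells; FP after avidin binding of uncleaved biotin substrate so inhibition keeps polarization high; 0% = DMSO wells and 100% = 60 µM reference IDE inhibitor Ii1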
NOD2-RIPK2 inh: NOD2-RIPK2 binding disruptors in cells, primary screen, fluorescence, CHO cells, BLA complementation; Receptor-interacting serine/threonine-protein kinase 2 (Homo sapiens), O43353; 0.38% of 360,000 active; inhibition, % at 4.98 µM; CCF4 ratio; in the data active means inhibition above about 21%;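 further: 0% = vehicle only and 100% = reference blocker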
IDE cell activ: human IDE activators in live cells, primary screen, fluorescence polarization, HEK cells, FAbeta-B substrate | Insulin-degrading enzyme (Homo sapiens), P14735 | FAbeta-B cleavage; 0% vehicle, 100% cell-free pure enzyme wells | activation, % at 5.96 µM | 0.073% of 340,000 active | AID 493087, 2011;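 active means activation above the mean of all tested compounds plus 3 SD, set per screening campaign, cut at about 17% in these data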
IDE inh confirm: human IDE inhibitors in live cells, confirmation, fluorescence polarization, HEK cells, FAbetaB substrate. 51% of 1,200 active. FAbetaB cleavage. AID 435028, 2010. shares compounds with IDE inh. inhibition, % at 5.59 µM;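 active means mean inhibition across triplicate wells above the cutoff set by the earlier primary insulin-degrading enzyme screen, cut at about 16% in these data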;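 further: 0% = DMSO wells and 100% = 60 µM reference IDE inhibitor Ii1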
HEK293 tox: cytotoxicity in HEK cells, cytotoxicity control for IDE inhibitor project, cell-based, luminescence; shares compounds with IDE inh; HEK293 cytotoxicity, ATP luminescence; inhibition, % at 5.59 µM; 28% of 1,200 active; AID 449730, 2010; in the data active means inhibition above about 22%;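 further: 0% = vehicle wells and 100% = reference cytotoxic drug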
IDE FP artifact: fluorescent or optically active artefacts, dose response, artefact control for IDE inhibitor project, biochemical, fluorescence polarization; shares compounds with IDE inh; FP counterscreen for fluorescent artifacts, IDE probe project; IC50, µM; 30 tested, under 10 active; call rule not given here
Starred values were filed as active, the others as inactive; / = no result given. Hits are enriched below; roughly 0.87% of the tested compounds scored in any of these assays.

SMILES	TLR4-MyD88 BLA	TLR9-MyD88 block	IDE inh	NOD2-RIPK2 inh	IDE cell activ	IDE inh confirm	HEK293 tox	others
O=C1/C(=C\c2ccccc2)CCC/C1=C/c1ccccc1	/	-6	/	-2	-2	/	/
CC(=O)C1=C(C)Nc2ncnn2C1c1ccc(F)cc1 (configuration not stated)	/	1	4	-12	4	/	/
CCOC(=O)c1ccc(N/C=C\C(=O)c2cccc(OC)c2)cc1	-4	-5	1	-6	4	/	/
Cn1c(N)c(C(=O)COC(=O)CSc2ccc3ccccc3c2)c(=O)n(C)c1=O	-6	12	18*	-19	-4	6	7
C/C(=N/NC(=O)CN1CCN(Cc2ccccc2Cl)CC1)c1cccnc1	/	-2	23*	-11	-7	9	12
O=C(Nc1ccc(OC(F)(F)F)cc1)N1CCN(c2ccnc3cc(Cl)ccc23)CC1	/	-12	36*	0	-32	12	35*
CC(C)(C)NC(=O)C(c1ccnc2ccccc12)n1c(=O)c(-c2ccccc2)nc2ccccc21 (configuration not stated)	/	/	/	-7	/	/	/
C[C@H](NC(=O)c1ccc2ccccc2c1)C(=O)N1CCC2(CC1)NCCc1[nH]cnc12	/	4	4	-10	6	/	/
CNC(=O)c1c(NC(=O)c2ccc(S(=O)(=O)N3CCCC3)cc2)sc2c1CCN(C(C)C)C2	/	/	43*	/	/	6	16
O=S(=O)(c1ccccc1OC(F)(F)F)N1CCN(c2ccnc3cc(Cl)ccc23)CC1	/	-16	15	7	-20	/	/
Brc1ccc(C2=CC(c3ccco3)n3nnnc3N2)cc1 (configuration not stated)	/	-5	8	-7	13	/	/
C=CCOC(=O)C1=C(C)OC(N)=C(C#N)C1c1ccoc1 (configuration not stated)	8	-6	45*	4	-18	40*	5
CCn1nc(C)c(Br)c1C(=O)Sc1ccccc1Cl	/	4	4	6	-4	/	/
O=C(NN1C(=O)/C(=C/C=C/c2ccccc2)SC1=S)c1ccncc1	-3	-1	25*	6	-5	2	14
Cc1cc(/C=C2\NC(=S)N(C)C2=O)ccc1N1CCCC1	23	16	88*	18	-115	96*	21
COc1cc(OC)cc(C2=Cc3ccccc3C(CC(C)=O)N2c2ccc(-c3cncnc3)cc2)c1 (configuration not stated)	/	/	/	-2	/	/	/
O=C(CSc1nnc(-c2cccc(Cl)c2)n1Cc1ccco1)c1ccc2ccccc2c1	/	/	/	/	/	/	/	IDE FP artifact=>55
CCOc1ccc2nc(SCC3CC3(Cl)Cl)[nH]c2c1 (configuration not stated)	/	-2	16*	-8	5	4	29*
O=[N+]([O-])c1c(NCCCO)cc(Sc2ccc(Cl)cc2)c2nonc12	0	9	10	8	5	/	/
COc1ccc(-c2ccc3c(N)c(C(=O)NC(C)C)sc3n2)cc1OC	/	/	3	-7	/	/	/
Cc1cccc(C)c1NC(=O)C1(C)CSCC(=O)N1CCc1ccc(O)cc1 (configuration not stated)	/	/	/	0	/	/	/
CCOc1cc(-c2nc3n(c(=O)c2C#N)CCS3)ccc1O	/	7	25*	0	-31	41*	15
CSc1ccc(C2C(C#N)=C(N)Oc3c2ccc(=O)c2c(C)oc(C)c32)cc1 (configuration not stated)	-2	-7	30*	-9	-31	109*	25*
COc1ccccc1NC(=O)N1CCN(c2cc(-c3ccccc3)nc3ncnn23)CC1	-10	1	19*	2	-15	0	23*
CC(C)Oc1ccc(C(=O)/C=C2/C(=O)Nc3ccccc32)cc1	/	6	3	19	3	/	/
SMILES	TLR4-MyD88 BLA	TLR9-MyD88 block	IDE inh	NOD2-RIPK2 inh	IDE cell activ	IDE inh confirm	HEK293 tox	others
O=C(COC(=O)c1cc([N+](=O)[O-])ccc1Cl)NC1CCCC1	/	-14	2	3	1	/	/
CC(=O)c1ccc(-c2ccc(C(=O)NC3CC(C)(C)NC(C)(C)C3)o2)cc1	/	-6	1	1	0	/	/
O=C(Nc1cccc(C(F)(F)F)c1)c1csc(-c2ccccc2)n1	/	/	/	/	/	/	/	IDE FP artifact=>55
S=C(NCCCN1CCOCC1)N1CCN(c2nc(-c3ccccc3)cs2)CC1	-3	1	23*	-8	-6	2	27*
CC(C)(C)C(=O)NNC(=O)c1cc2sccc2s1	/	-2	5	-1	5	/	/
Cc1ccc(-c2nc(C(=O)Nc3cccc(C(F)(F)F)c3)cs2)cc1	/	/	/	/	/	/	/	IDE FP artifact=>55
Cc1nn(C)c(Sc2ccccc2N)c1[N+](=O)[O-]	-9	-4	28*	-9	-5	4	5
COc1cc(NC(=O)CN(C)S(=O)(=O)c2ccc(-c3ccc(=O)[nH]n3)s2)cc(OC)c1	/	0	4	0	-1	/	/
COc1cccc(C(=O)Nc2nc(-c3ccncc3)cs2)c1	-9	-9	26*	4	-12	12	11
O=C(NCc1ccncc1)C(=O)NC1CC1	10	5	3	-4	-2	/	/
COc1ccc(OC)c(N=c2ssnc2Cl)c1	-5	0	-2	1	1	/	/
O=C(Nc1cc(C(F)(F)F)cc(C(F)(F)F)c1)c1csc(-c2ccncc2)n1	/	/	/	/	/	/	/	IDE FP artifact=>55
CCCOc1ccc(Cl)cc1/C=C1/C(=O)ON=C1C	/	-7	4	-1	-1	/	/
O=C(NN1C(=O)/C(=C/c2ccc(O)cc2)SC1=S)c1cccc(O)c1	/	9	144*	-3	-104	104*	9
COc1cc(/C=c2\s/c(=C(/C#N)C(=O)N3CCCC3)n(-c3ccccc3)c2=O)ccc1O	11	8	28*	-8	-120	152*	29*
COc1ccccc1NC(=O)N1CCN(c2ccnc3cc(Cl)ccc23)CC1	/	-6	23*	-14	-28	15	12
